Among the test systems are BT-549 breast; MDA-MB-435 melanoma; SW-620 colon; MCF7 breast; HCT-116 colon; HCC-2998 colon; KM12 colon.
What all share (assay): NCI-60 one-dose screen, 48 h (100 = growth as untreated, 0 = no growth, -100 = all killed)
Common to all, as to conditions: 10 µM unless noted

Molecules are shown by their SMILES. About 83,000 compounds went through this panel and 20% of them were active in at least one assay; those are over-represented in the sample as a whole.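 How to read the values: 0–100, growth inhibition (40 = 60% inhibited); 0, no net growth; -100 to 0, cell death (-40 = 40% of starting cells died; -100 = all dead).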 Values without a mark were called inactive. The source made the active and inactive calls. The calls were made as follows: active = growth percent below 10; inactive = the rest.

Turning to `CCOC(=O)NCCc1nc2c([nH]1)c(=O)n(C)c(=O)n2C`, the growth with BT-549 breast is 97.6%; with MDA-MB-435 melanoma it was 101%; with SW-620 colon it was 103%; in the assay with MCF7 breast, 95.4%; in the assay on HCT-116 colon, 92.7%; in the assay with HCC-2998 colon it was 99.7%. Besides, the growth with KM12 colon is 101%.

For `COc1ccc(NC(=O)c2ccc(Nc3ncnc4[nH]c(C)c(C)c34)cc2)cc1`, the growth with BT-549 breast was 99.1%; in the assay with MDA-MB-435 melanoma, 108%; in the assay with SW-620 colon, 102%; with MCF7 breast, 100%; in the assay on HCT-116 colon it was 106%; in the assay on HCC-2998 colon, 104%. Further, in the assay with KM12 colon, the growth was 103%.

`O=C1C(=O)c2c(nc3ccc(Br)cn23)-c2ccccc21`: the growth in the assay on BT-549 breast is -86.8% (active); in the assay on MDA-MB-435 melanoma, -94% (active); with SW-620 colon it was -79.6% (active); in the assay with MCF7 breast, -54.1% (active); in the assay with HCT-116 colon, -88.9% (active); with HCC-2998 colon, -82.5% (active). In addition, the growth with KM12 colon is -41.5% (active).

In the case of `COc1ccc(Nc2cc(NC(=O)CNc3cc(OC)c(Cl)c(OC)c3Cl)ncn2)cc1`, the growth with BT-549 breast is 83.2%; with MDA-MB-435 melanoma, 74%; in the assay on SW-620 colon, 96.3%; in the assay with MCF7 breast, 71.7%; with HCT-116 colon it was 69.9%; in the assay with HCC-2998 colon, 95.5%. Moreover, the growth in the assay with KM12 colon was 81.5%.

As for `CCc1n(Cc2ccc3ccccc3c2)c2ccccc2[n+]1Cc1ccc2ccccc2c1`, the growth was 58.7% with BT-549 breast; 46.7% in the assay with MDA-MB-435 melanoma; 77.1% with SW-620 colon; 49.6% in the assay with MCF7 breast; 51.5% in the assay on HCT-116 colon; 58% in the assay on HCC-2998 colon. In the assay on KM12 colon, the growth is 39.6%.

`Clc1ccc2c(NCCCNC3CCCCC3)ccnc2c1`: the growth was 107% in the assay with BT-549 breast; 84.6% in the assay on MDA-MB-435 melanoma; 111% in the assay with SW-620 colon; 90.7% in the assay with MCF7 breast; 64.5% with HCT-116 colon; 91.3% in the assay with HCC-2998 colon. Further, the growth in the assay on KM12 colon was 101%.

As for `Cc1[nH]c(N=Nc2ccccc2)nc1N=Nc1ccccc1`, the growth in the assay on BT-549 breast was 37.7%; in the assay with MDA-MB-435 melanoma, 37.1%; in the assay with SW-620 colon, 31.7%; in the assay with MCF7 breast, 15.3%; in the assay on HCT-116 colon, 11.1%; in the assay on HCC-2998 colon, 26.3%. The growth in the assay with KM12 colon is 35.1%.

With `Cn1c2c(c3ccc(-c4ccn[nH]4)cc3c1=O)C(=O)c1ccccc1-2`, the growth is 50.5% with BT-549 breast; 77.6% in the assay on MDA-MB-435 melanoma; 31.1% in the assay on SW-620 colon; 9.04% (active) in the assay with MCF7 breast; 21.9% in the assay on HCT-116 colon; 79.8% in the assay with HCC-2998 colon. In addition, the growth in the assay with KM12 colon is 15.7%.

For `O=C(Nc1ccc2ncnc(Nc3cccc(C(F)(F)F)c3)c2c1)c1cccs1`, the growth was 71.8% with BT-549 breast; 63.3% in the assay on MDA-MB-435 melanoma; 27.7% with SW-620 colon; 32.2% in the assay on MCF7 breast; 38.3% with HCT-116 colon; 62.8% with HCC-2998 colon. In addition, the growth in the assay with KM12 colon is 49.6%.

With `C=C(C)[C@@H]1CCC=C2CC[C@]3(C)[C@H](CC[C@@H]4[C@@]5(C)CCCNC(C)(C)[C@@H]5CC[C@]43C)[C@H]21`, the growth with BT-549 breast is 89.2%; with MDA-MB-435 melanoma, 16.8%; with SW-620 colon, -50.2% (active); in the assay with MCF7 breast, 0.921% (active); in the assay on HCT-116 colon it was -54.8% (active); in the assay on HCC-2998 colon, 5.32% (active). In addition, in the assay with KM12 colon, the growth is 19.9%.

As to `O=C1CC23OC4ON=C(Br)C4C2C(O)c2ccccc2N13` (stereo not given), the growth in the assay with BT-549 breast is 105%; with MDA-MB-435 melanoma it was 111%; in the assay with SW-620 colon it was 101%; in the assay with MCF7 breast, 88.5%; in the assay on HCT-116 colon it was 94.5%; in the assay with HCC-2998 colon, 103%. In the assay with KM12 colon, the growth was 100%.

For `C=C1C(=O)O[C@H]2[C@H]1CCC(/C=N/c1ncc(Br)cc1N)=C\CC[C@@]1(C)O[C@@H]21`, the growth in the assay on BT-549 breast was 1.35% (active); with MDA-MB-435 melanoma it was 22.6%; with SW-620 colon, -62.7% (active); in the assay with MCF7 breast, -3.68% (active); in the assay with HCT-116 colon it was -52.6% (active); in the assay on HCC-2998 colon, 62.2%. Further, the growth in the assay with KM12 colon is 53.9%.

Turning to `[2H]c1cc2c(c([2H])c1F)/C(=C/c1[nH]c(C)c(C(=O)NCCN(CC)CC)c1C)C(=O)N2`, the growth with BT-549 breast was 67.6%; in the assay on MDA-MB-435 melanoma it was 34%; in the assay with SW-620 colon, 25.7%; with MCF7 breast, 38.5%; in the assay with HCT-116 colon it was 34.1%; in the assay on HCC-2998 colon it was 69.7%. Besides, the growth in the assay on KM12 colon is 1.85% (active).

As to `CC(C)Cc1cc(CNC(=O)C2[C@H]3CN(C(=O)c4ccccc4)C[C@@H]23)nn1-c1ccccc1` (stereo not given in full), the growth with BT-549 breast is 96.1%; in the assay on MDA-MB-435 melanoma, 108%; in the assay on SW-620 colon, 102%; with MCF7 breast it was 94.4%; with HCT-116 colon, 92%; with HCC-2998 colon it was 101%. Besides, the growth in the assay with KM12 colon is 101%.

On to `O=C(O)c1ccc(-n2cc(/C=N/Nc3ccc(Cl)cc3Cl)c(-c3ccccc3)n2)cc1`, for which the growth in the assay on BT-549 breast was 79.3%; in the assay with MDA-MB-435 melanoma it was 95.5%; in the assay on SW-620 colon, 96.3%; with MCF7 breast, 69.8%; with HCT-116 colon, 76.8%; in the assay on HCC-2998 colon it was 101%. Moreover, in the assay with KM12 colon, the growth is 83.4%.

Source of the values: PubChem BioAssay (NCI).
